About 83,000 compounds went through this panel and 20% of them were active in at least one assay; those are over-represented in the sample as a whole.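 48-hour exposure, single concentration, 96-well plates; percent growth endpoint where 0 means no net growth. Active: below 10.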 Values without a mark were called inactive. Active and inactive are the calls of the source.
Experiments:
Assay in all cases: NCI-60 one-dose screen, 48 h (100 = growth as untreated, 0 = no growth, -100 = all killed)
Conditions in all cases: 10 µM unless noted
MOLT-4 leukemia = tested on: MOLT-4 leukemia
SR leukemia = tested on: SR leukemia
RPMI-8226 leukemia = tested on: RPMI-8226 leukemia
OVCAR-8 ovarian = tested on: OVCAR-8 ovarian
OVCAR-5 ovarian = tested on: OVCAR-5 ovarian
SK-OV-3 ovarian = tested on: SK-OV-3 ovarian
IGROV1 ovarian = tested on: IGROV1 ovarian
OVCAR-3 ovarian = tested on: OVCAR-3 ovarian
T-47D breast = tested on: T-47D breast
BT-549 breast = tested on: BT-549 breast
MDA-MB-435 melanoma = tested on: MDA-MB-435 melanoma
SW-620 colon = tested on: SW-620 colon
MCF7 breast = tested on: MCF7 breast
HCT-116 colon = tested on: HCT-116 colon
HCC-2998 colon = tested on: HCC-2998 colon
KM12 colon = tested on: KM12 colon
OVCAR-4 ovarian = tested on: OVCAR-4 ovarian
HS 578T breast = tested on: HS 578T breast
NCI/ADR-RES ovarian = tested on: NCI/ADR-RES ovarian

Row | Structure (SMILES) | growth (MOLT-4 leukemia) | growth (SR leukemia) | growth (RPMI-8226 leukemia) | growth (OVCAR-8 ovarian) | growth (OVCAR-5 ovarian) | growth (SK-OV-3 ovarian) | growth (IGROV1 ovarian) | growth (OVCAR-3 ovarian) | growth (T-47D breast) | growth (BT-549 breast) | growth (MDA-MB-435 melanoma) | growth (SW-620 colon) | growth (MCF7 breast) | growth (HCT-116 colon) | growth (HCC-2998 colon) | growth (KM12 colon) | growth (OVCAR-4 ovarian) | growth (HS 578T breast) | growth (NCI/ADR-RES ovarian)
1 | C1CCC([PH+](C2CCCCC2)C2CCCCC2[PH+](C2CCCCC2)C2CCCCC2)CC1.[Au].[CH-]1CCCCC1CC1CCCC[N-]1 (stereo unspecified) | 0.501% (active) | 1.21% (active) | -8.82% (active) | 5.9% (active) | -37.2% (active) | -70.5% (active) | -29.4% (active) | -86.5% (active) | 7.94% (active) | -53.6% (active) | -39.2% (active) | -24% (active) | -44.2% (active) | -65.8% (active) | -92.5% (active) | -70.2% (active) |  |  | 
2 | Fc1ccc(C2=CCNCC2)cc1 | 106% | 114% | 122% | 100% | 82.3% | 104% |  | 102% | 99.2% |  | 102% | 104% | 93.9% | 109% |  | 109% | 111% | 114% | 78.6%
3 | COc1ccc2nc(NC(=O)COc3cc(/C=C\c4cc(OC)c(OC)c(OC)c4)ccc3OC)sc2c1 | 12.9% | 28% | 20.9% | 24% | 71.6% | 8.6% (active) |  | -39% (active) | 19.9% | 55.4% | -45.1% (active) | 25.5% | 16.9% | 12.6% | 45.5% | 16.8% | 49% | -5.92% (active) | -5.38% (active)
4 | O=C1C=C(N2C3C4CCC(C4)C32)C(=O)C=C1c1ccccc1 (stereo unspecified) | 2.18% (active) | 0.878% (active) | 53.1% | 72.4% | 102% | 88.9% |  | 74.5% | 6.64% (active) | 93.2% | 99.7% | 82.6% | 62.4% | 85% | 115% | 102% | 48% | 102% | 99.4%
5 | c1ccc(CSC(c2ccccc2)c2ccccc2)cc1 | 115% | 141% |  | 109% | 104% | 123% | 107% | 119% | 117% | 116% | 114% | 103% | 124% | 89.8% | 107% | 106% | 120% | 112% | 106%
6 | [Cl][Hg][c]1cc[c]([Hg][Cl])o1 | 14.3% | 6.25% (active) |  | 65.1% | 122% | 94.9% | 15.9% | -1.69% (active) | -7.76% (active) | 14% | 55.1% | 12.3% | -18.6% (active) | 30.7% | 106% | 76% | 79.6% | 55.4% | 
7 | CCOC(=S)S[C@H]1C[C@@H]2[C@H](CC[C@]3(C)C(=O)CC[C@@H]23)[C@@]2(C)CCC(=O)C=C12 | 110% | 106% |  | 100% | 102% | 108% | 112% | 115% | 108% | 105% | 101% | 105% | 90.6% | 104% | 106% | 101% | 106% | 108% | 102%
8 | CC12CCC3C(CCC4=CC(=O)CCC43CF)C1CCC2=O (stereo unspecified) | 106% | 119% |  | 94.3% | 118% | 120% | 62.4% | 119% | 39.4% | 97.2% | 100% | 126% | 130% | 110% | 140% | 117% | 98.8% | 128% | 108%
9 | O=C1OCC2=C1C(c1ccccc1)c1cc3c(cc1N2)OCO3 (stereo unspecified) | 21.2% | 8.69% (active) |  | 5.45% (active) | 43.5% | 2.36% (active) | 36.4% | -46% (active) | 62.6% | -5.6% (active) | -24.9% (active) | 27.8% | 15.9% | 4.53% (active) |  | -32% (active) | 41.4% | 43.2% | -0.134% (active)
